# Laboratory results taken from ChEMBL document CHEMBL3988442, “University of Dundee, Small-Polar-MMV Screening Library” (2021).
# In all, about 53,000 compounds went through this assay and about 900 (1.7%) showed an effect of 50% or more. This excerpt belongs to a sample that is enriched for strong results.
# System: Mycobacterium tuberculosis
# Test: Cornell - Phenotypic assay to identify agents that inhibit growth of Mycobacterium tuberculosis
# Assay type: functional
# Parameters: scale not given: direction of the effect not stated beside the values
# Settings: 10 mM as filed; unlikely as a test dose
row,SMILES,Percent Effect
1,CC(C)NC(=O)[C@H]1CN(Cc2ccccc2)C[C@@H]1C(=O)c1ccccc1,38.41%
2,Cc1cc(C)n2c(CNCc3ccc(OC(F)F)cc3)cnc2n1,-7.615%
3,CN(C(=O)Cc1cccs1)C1CCN(c2ccccn2)CC1,-44.78%
4,COC(=O)CCNC(=O)c1ccoc1CN1c2ccccc2CC1C (configuration not stated),59.33%
5,NC(=O)CN1CCC2(CC1)C[C@@H](O)[C@H](c1ccccc1)NC2=O,-49.18%
6,c1cnc(Nc2ccc(C3CCCCN3Cc3ccncc3)cn2)nc1 (configuration not stated),63.94%
7,Cc1ccsc1CN(c1nc(CCN)nc2ccccc12)C1CC1,64.64%
8,CN(C)c1cc2c(nn1)CCN(C(=O)C1CCc3ccccc31)C2 (configuration not stated),-36.17%
9,Cn1cccc1C(O)CNC(=O)c1cccc(Cl)c1 (configuration not stated),49.37%
10,Cc1ccc(CN2Cc3c(C(=O)N4CCOCC4)nn(C)c3C2)s1.O=C(O)C(F)(F)F,15.84%
11,CCn1nc(C)c(CNC(=O)c2nnc3ccccc3n2)c1C,7.838%
12,C[S+]([O-])c1nncn1CC(=O)c1ccc(Cl)c(Cl)c1 (configuration not stated),51.67%
13,CCc1ncc(S(C)(=O)=O)c(C2CCCNC2)n1 (configuration not stated),21.49%
14,Cn1cc(CN2CCc3nc4sccc4c(=O)n3CC2)cn1,-10.08%
15,COCc1nnc(C(=O)N2CCCC(O)C2)o1 (configuration not stated),-16.94%
16,O=C(O)c1ccccc1-c1ccc(CN2CC(c3ccncn3)C2)o1,60.18%
17,COC(=O)C(NC(=O)c1ccc(NC2CC2)nc1)c1ccccc1 (configuration not stated),107%
18,CN(Cc1cnccn1)S(=O)(=O)c1ccc(C(F)(F)F)nc1,-14.08%
19,O=C(c1cc(COc2ccc3c(c2)OCO3)[nH]n1)N1CCCO1,80.32%
20,Cn1cc(CNC2CCCOc3c2ccc2ccccc32)cn1 (configuration not stated),52.41%
21,O=C(c1cncs1)N1CCC(c2cnccn2)CC1,7.442%
22,CCCc1noc(CCC(=O)N2CCCC2c2ccsc2)n1 (configuration not stated),22.08%
23,CC(=O)Nc1nc(C(=O)NCc2ccc(N3CCCC3)nc2)cs1,-0.1463%

row,SMILES,Percent Effect
1,CCOc1ccccc1C(=O)NCCc1ccoc1,23.58%
2,CC(c1nccs1)N(C)S(=O)(=O)NCc1ccccc1 (configuration not stated),-14.93%
3,CCCn1nnnc1CN(c1ccc(C)cc1)C(C)C,13.52%
4,Cc1nc(N2CCCC2)nc2c1CCN(Cc1ccoc1)CC2.O=C(O)C(F)(F)F,56.27%
5,CC(C)(C)c1cc(NC(=O)CNC2CCc3ncnn3C2)on1 (configuration not stated),-1.762%
6,CCc1ccc(CN(C(=O)CCn2cc(S(N)(=O)=O)cn2)C2CC2)cc1,-10.53%
7,Cc1nc(N)ncc1C(=O)N1CCCC1(C)C(=O)N(C)C (configuration not stated),14.34%
8,Cc1cc(N2CCOCC2)ccc1NC(C)c1nc(C(C)C)no1 (configuration not stated),72.08%
9,O=C(Cc1noc2ccccc12)N1CCCC1c1noc(C2CC2)n1 (configuration not stated),0.3643%
10,CC(C)N1CCC2(CCN(C(=O)c3cccnc3)CC2)C1.O=C(O)C(F)(F)F.O=C(O)C(F)(F)F,-3.69%
11,CN(Cc1ccc(F)cc1)CC1(O)CCN(C(=O)c2cccs2)C1 (configuration not stated),-44.56%
12,C=Cc1cccc(CN(Cc2cnn(C)c2)C2CC2)c1,14.04%
13,c1cc(CN2CCCC2c2noc(C3CC3)n2)on1 (configuration not stated),-61.35%
14,Cc1cc(N2CCC(CO)(CC3CCCCO3)CC2)c2ccccc2n1 (configuration not stated),0.8134%
15,CCCOC1CCCN(Cc2nc(-c3ccc(F)cc3F)oc2C)C1 (configuration not stated),18.51%
16,COc1ccc2c(c1)C(=O)N(C)C1(CCN(C(=O)OC(C)(C)C)CC1)N2,105.8%
17,COc1cc(NCc2ccncc2)c(-c2nn[nH]n2)cc1OC,96.19%
18,Cc1cc2cccc(NC(=O)N3CCC(N4CCSCC4)CC3)c2o1,26.32%
19,CCC(=O)N1CCC(c2nc(N3CCCCC3)ncc2S(C)(=O)=O)CC1,49.28%
20,Cc1cc(C)n(CCCNC(=O)C(C)NC(=O)c2ccccc2Cl)n1 (configuration not stated),-13.3%
21,CC(C)(C)C(=O)N1C[C@@H](F)[C@@H](OCc2nc3ccccc3o2)C1,16.14%
22,Cc1ccc(-c2cc(N)c(=O)n(CC(=O)NC3CCCC3)n2)s1,-35.82%
23,O=C(Nc1cccc2c1CCCC2)C1CCCN1c1nccs1 (configuration not stated),-2.486%

row,SMILES,Percent Effect
1,CNc1nc2c(s1)C(c1c(Cl)cccc1Cl)CC(=O)N2 (configuration not stated),107.9%
2,CC(C)C(=O)N1CCC(c2nc3ccccn3c2NC(C)(C)C)CC1,44.44%
3,O=C(NCC(=O)N1CCc2ccccc2C1)c1ccoc1,-20.14%
4,Cc1cnc(N2C[C@@H]3CN(C4CCOC4)CCC[C@]3(C(=O)O)C2)nc1.O=C(O)C(F)(F)F (some centres not stated),13.6%
5,N#Cc1ncn(CCC(=O)Nc2ccc(Cl)cc2F)n1,105.4%
6,CS(=O)(=O)NCCCNC(=O)c1cccc(-n2cccc2)c1,-24.26%
7,Fc1ccccc1NCc1nc2n(n1)CCCCC2,6.356%
8,CN(CCS(=O)(=O)c1cc(Cl)ccc1Cl)CC(N)=O,108.8%
9,O=C(c1cccs1)N1CCC2(CC1)CN(c1ccsc1)C(=O)CO2,16.06%
10,O=S(=O)(N1CCCCCC1)N1CCN(Cc2ccc(F)cc2Br)CC1,10.21%
11,O=C(COCC1CC1)Nc1ncccc1O,-3.464%
12,CCSCC(C)NCc1nc(-c2cccnc2)no1 (configuration not stated),-14.24%
13,Cc1csc(CNc2cccc(OCCN3CCCC3)c2)n1,34.79%
14,O=C1COC2(CCN(Cc3ccco3)CC2)CN1Cc1cccnc1,24.6%
15,O=C(O)C(F)(F)F.c1cnc(N2CCC3(CC2)CN(CC2CC2)c2ccccc23)nc1,32.03%
16,Cc1nc(CN2C(=O)CC[C@@H]3[C@H]2CCN3C2CCOC2)cs1.O=C(O)C(F)(F)F (some centres not stated),9.813%
17,CN(C)[C@@H]1CN(Cc2cccnc2)C[C@H]1c1cn(C)c2ccccc12.Cl,6.134%
18,CC(=O)N1CCC(C(=O)N2CCC2c2nc(-c3ccc(C)s3)no2)CC1 (configuration not stated),-6.67%
19,CCOc1ncccc1NC(=O)N1CCC(n2cncn2)CC1,14.59%
20,Cc1cc(C(C)(O)CNC(=O)C2(C)CCCC2)c(C)o1 (configuration not stated),32.83%
21,COc1ccc(CC(=O)Nc2c(C)nc(N3CCOCC3)nc2C)cc1,3.579%
